Hits are enriched below; roughly 2.5% of the tested compounds scored in any of these assays.
Jurkat NFkB inh – inhibitors of the PMA/ionomycin-induced NF-kB reporter in Jurkat cells; inhibition, % at 4 µM; AID 435003; PMA/ionomycin-induced NF-kB luciferase reporter, luminescence; hit rate 0.53% among 330,000; in the data active = inhibition above about 50%
TMEM16A act – activators or potentiators of mouse TMEM16A chloride channel. Q8BHY3. HEK293 TMEM16A/YFP-H148Q/I152L, iodide quench fluorescence; active compounds read low. B-score at 10 µM. hit rate 0.3% among 340,000;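 active = fluorescence-ratio B-score plate-corrected deviation score at least 3 library SD below zero, with starting fluorescence score within 5 deviations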;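 note: channel opened by trigger with iodide after compound preincubation; score built on the fluorescence ratio of max minus min over baseline; more negative score means more quench and so TMEM16A activation or potentiation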
697 NFkB inh – inhibitors of the PMA/ionomycin-induced NF-kB reporter in 697 B cells; 697 B-cell NF-kB luciferase reporter, 16 h; inhibition, % at 4 µM; hit rate 0.33% among 330,000; AID 435022; in the data active = inhibition above about 35%
aSyn UTR inh – 5' untranslated region of α-synuclein, MLPCN primary screen; hit rate 0.82% among 300,000; alpha-synuclein 5'UTR reporter, inhibitor activity; AID 1813; inhibition, % (tested at 7.5 µM); in the data active = inhibition above about 60%;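 note: H4 neuroglioblastoma cells stably carrying SNCA 5'UTR luciferase fusion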
TMEM16A inh – inhibitors of mouse TMEM16A calcium-activated chloride channel; Q8BHY3; HEK293 TMEM16A/YFP iodide influx fluorescence, ionomycin; normalized B-score (activity score, 25-100; higher = stronger inhibition) at 10 µM; hit rate 1.2% among 310,000;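 active = ratio plate-corrected score three or more library SD toward inhibition, starting fluorescence score within five deviations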;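 note: score derived from kinetic fluorescence span divided by baseline fluorescence per well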
KLF5 inhibitor – kruppel-like factor 5 inhibition. DLD-1 KLF5 promoter-luciferase reporter, luminescence. inhibition, % at 5 µM. hit rate 0.23% among 290,000;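 active = inhibition above a per-plate limit of that plate's mean compound inhibition plus 3 SD, cut at about 60% in these data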;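 note: higher means less KLF5 promoter-driven luciferase light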
A number is an active result; . = inactive; / = no result given.

SMILES	Jurkat NFkB inh	TMEM16A act	697 NFkB inh	aSyn UTR inh	TMEM16A inh	KLF5 inhibitor
CCOC(=O)/C=c1\s/c(=C\c2ccccc2C)c(=O)n1CC(=O)NCc1ccc2c(c1)OCO2	.	.	.	.	.	.
CC(=O)c1c(C)oc2ccc(N(C(C)=O)S(=O)(=O)c3ccc(Cl)c([N+](=O)[O-])c3)cc12	.	.	.	111.5	.	.
N#C/C(=C\c1cn(Cc2ccc(F)cc2)c2ccccc12)C(=O)NCc1ccco1	.	.	.	.	.	.
CCOc1ccc(CC(=O)Nc2ccc(NC(=O)c3ccco3)cc2)cc1OCC	/	.	/	66	/	.
CCOc1ccccc1-n1c(SCC(=O)Nc2ccc(CC)cc2)nc2n[nH]c(C)c2c1=N	.	/	.	83.6	.	.
O=C(NNc1c(Cl)cccc1Cl)c1cccs1	.	.	.	.	.	.
COc1ccccc1Oc1ccc2c(c1)C(=O)N(c1ccc(C)cc1)C2=O	.	-6.14	.	.	.	.
CS(=O)(=O)c1ccc(Cl)c(C(=O)Nc2ccc3nc(N4CCOCC4)sc3c2)c1	.	.	.	/	/	/
Cc1ccccc1C(=O)N1CCN(c2ccc(NC(=O)c3ccc4c(c3)OCCO4)cc2)CC1	.	.	.	.	25	.
COc1ccc(C2Oc3ccccc3C3=C2C(c2cccs2)n2ncnc2N3)cc1 (stereo unspecified)	.	.	.	.	.	.
O=C(C1CCCC1)N1CCC(CC2CC(c3cccc(Br)c3)=NO2)(C(=O)NCC2CCCCC2)CC1 (stereo unspecified)	.	.	.	.	.	.
CC(NC(=O)c1ccc([N+](=O)[O-])o1)C1CC2CCC1C2 (stereo unspecified)	.	.	.	/	/	/
CSc1ccc(Cl)c(C(=O)Nc2ccc(Cl)cn2)c1	.	.	.	.	.	.
Cc1nc2cc(NC(=O)c3cccc(S(C)(=O)=O)c3)ccc2o1	.	.	.	.	.	.
O=C(NCc1cccc(Cl)c1)c1cc(COc2ccc3ncccc3c2)on1	.	.	.	.	100	.
CC(C)COc1ccc(C(=O)Nc2sc3c(c2C(=O)O)CC(C)(C)OC3)cc1	.	.	.	62.6	.	.
Cc1noc(C)c1CSCC(=O)N1CCN(c2ccc([N+](=O)[O-])cc2)CC1	.	.	.	.	25	.
C[C@@]12C(=O)N(c3ccc(C(F)(F)F)cc3)C(=O)N1[C@@H]1c3ccccc3OC[C@@H]1[C@H]2c1ccccc1	.	.	.	.	.	.
CN(C)CCCN(C(=O)c1cc(-c2cccs2)nc2ccccc12)c1nc2c(F)cccc2s1	.	.	.	.	.	.
CC1CN(C(=O)COC(=O)c2ccc(Cl)c(S(=O)(=O)N3CCCCC3)c2)CC(C)O1 (stereo unspecified)	.	.	.	.	.	.
COc1cccc(OC)c1OCCCOc1ccc([N+](=O)[O-])cc1Cl	.	.	.	.	100	.
Cc1c(C(=O)Nc2nnc(C3CC3)s2)oc2ccccc12	.	.	.	/	/	/
COc1nnc(-c2ccc(N3CCCCC3)c(NC(=O)C3CCCCC3)c2)c2ccccc12	.	.	.	.	100	.
COc1cc(/C=C2\C(=N)N3N=C(N4CCOCC4)SC3=NC2=O)ccc1OC(=O)c1ccccc1	.	.	.	.	100	.
Cc1onc(-c2ccccc2)c1C(=O)NC(=S)NNC(=O)c1ccccc1O	.	.	.	62.6	100	.
SMILES	Jurkat NFkB inh	TMEM16A act	697 NFkB inh	aSyn UTR inh	TMEM16A inh	KLF5 inhibitor
O=C(C=Cc1cccc(O)c1)c1ccccc1O	/	.	/	/	/	/
CCOc1ccccc1-n1nnnc1SCC(=O)O	.	.	.	.	.	.
CCS(=O)(=O)Nc1cccc(C2=NN(S(C)(=O)=O)C(c3ccccc3)C2)c1 (stereo unspecified)	.	-9.7	.	.	.	.
CNc1snc(C)c1C(=O)OC(C)C(=O)Nc1ccccc1 (stereo unspecified)	.	.	.	/	/	/
CC(C)NC(=S)NC(=O)/C=C/c1cccc2ccccc12	.	-6.8	.	.	.	.
CCOc1ccc(N2C(=O)CC(NCCNc3ccc([N+](=O)[O-])cn3)C2=O)cc1 (stereo unspecified)	.	.	.	.	25	.
COc1cc(/C=C2/SC(=Nc3ccc(O)cc3)NC2=O)cc(OC)c1O	.	.	.	.	.	.
CCc1ccc(NC(=S)NNC(=O)c2ccccc2OC(F)F)cc1	.	/	.	.	.	.
